Measured values taken from PubChem BioAssay AID652053 (Broad Institute, 2013).
Among all 1,300 compounds or so, about 930 (72%) were called active.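 How the source made its calls: active means fitted curve reaches 40% activation signal increase at or below the top valid tested concentration in every replicate test; inconclusive means replicate tests disagree in their calls; inactive means all replicate tests inactive, including effects opposite the expected signal rise.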 So high a share suggests a set chosen from earlier hits. Only a sample is shown. Measured potencies and affinities stand elsewhere.

Assay: miR-122 inhibitors in Huh7 reporter cells, dose response, cell-based, Huh7 psiCHECK-miR122, Renilla luciferase, cherry-pick (AID 652053)
Details: 48 h; series mostly up to 35 µM

outcome, inactive:
COc1ccccc1C(=O)Nc1ccc2c(c1)C(=O)N(C)[C@@H]1CC[C@@H](CC(=O)NCc3ccc(Cl)c(Cl)c3)O[C@@H]1CO2
COc1ccccc1C(=O)Nc1ccc2c(c1)C(=O)N(C)[C@@H]1CC[C@H](CC(=O)NCc3ccc(Cl)c(Cl)c3)O[C@@H]1CO2
COc1ccccc1C(=O)Nc1ccc2c(c1)C(=O)N(C)[C@@H]1CC[C@H](CC(=O)NCc3ccc(Cl)c(Cl)c3)O[C@H]1CO2
COc1ccccc1C(=O)Nc1ccc2c(c1)C(=O)N(C)[C@@H]1CC[C@@H](CC(=O)NCc3ccc(Cl)c(Cl)c3)O[C@H]1CO2
COc1ccccc1CNC(=O)C[C@@H]1CC[C@@H]2[C@@H](COc3ccc(NC(=O)Nc4ccc(F)c(F)c4)cc3C(=O)N2C)O1
COc1ccccc1CNC(=O)C[C@@H]1CC[C@@H]2[C@H](COc3ccc(NC(=O)Nc4ccc(F)c(F)c4)cc3C(=O)N2C)O1
O=C(c1ccccc1F)N1C[C@H]2[C@@H](c3ccccc31)[C@@H](CO)N2Cc1ccc2c(c1)OCO2
CCOc1ccc(Cl)cc1S(=O)(=O)n1cnc2cc(C)c(C)cc21
Cc1ccc(-n2nnc(-c3nccs3)n2)cc1
CCOc1ccc(CSC2=NCCN2)cc1Cl
CCCNC(=O)C[C@@H]1CC[C@H]2[C@H](COc3ccc(NC(=O)Cc4cccs4)cc3C(=O)N2C)O1
CCc1cccc(CC)c1NC(=O)COC(=O)C1(c2ccc(Cl)cc2)CCCC1
COc1ccc(OC)c(S(=O)(=O)N2CCNCC2)c1
Cn1nc(CC(=O)N2CCN(c3ccccc3)CC2)c2ccccc2c1=O
COc1cccc(C(=O)N2C[C@@H]3[C@H](c4ccccc42)[C@H](CO)N3C(=O)c2ccc(F)cc2)c1
COc1cccc(C(=O)N2C[C@@H]3[C@H](c4ccccc42)[C@@H](CO)N3C(=O)c2ccc(F)cc2)c1
CC(C)NC(=S)N1CCn2c(nc3ccccc32)C1
CC(C)CC(=O)NCCCN1CCN(CCCNC(=O)CC(C)C)CC1
CCOC(=O)c1ccc(-n2ccnc2)c(NC(=O)c2cccc(Br)c2)c1
Cn1cnc(S(=O)(=O)N2C[C@@H](O)COC[C@H]3O[C@@H](CC(=O)NC4CCCC4)CC[C@@H]32)c1
CCOC(=O)CN1C(=O)C(C)(C)Oc2ccc(C(=O)Nc3ccccc3)cc21
CC(=O)N1[C@H](CNC(=O)C2CC2)[C@@H](c2ccc(-c3ccccc3)cc2)[C@@H]1CO
Cc1cc(C)c2nc(Nc3nc(CSc4nc5ccccc5[nH]4)cc(=O)[nH]3)nc(C)c2c1
